Values joined by “and” are separate entries in the source; they are usually repeats but may differ in a detail not shown here. Identical values can stand only once. Results filed as inconclusive are left out. Entries that show only a call come without a potency. Active and inactive are the calls of the source. Unless noted, the call rests on the fitted dose curve; in most records, active means well fitted curve in the direction sought with a large enough effect; inconclusive means small, poorly fitted or top-dose-only effect, or another doubt; inactive means no such curve, though single readings can be large; an effect the other way counts as inactive or inconclusive.
How the values were obtained:
[1] = qHTS for Activators of Parkin Expression: LOPAC Validation Assay (NLuc Reporter) (AID 720572)
How it was run: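 Cells harboring the Parkin-promoter coincidence reporter were treated for 24 h at seven concentrations. NLuc output was measured sequentially after the FLuc channel and scaled between DMSO and positive control values.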

[2] = qHTS for Activators of Parkin Expression: LOPAC Validation Assay (FLuc Reporter) (AID 720573)
How it was run: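 Neuronal cell line stably carrying FLuc/NLuc coincidence reporter under Parkin promoter; cells plated 24 h, then compounds added in 7-point dose response for 24 h at 37 C. FLuc luminescence read; normalized to DMSO and positive control (100%).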

[3] = biological target: T1, Hexokinase-4 (Homo sapiens) + Glucokinase regulatory protein (Homo sapiens) (UniProt P35557+Q14397); test: qHTS assay for inhibitors of recombinant human GCK-GKRP interaction: Diaphorase-coupled assay (AID 743205)
How it was run: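 GST-GCK (10 nM) with FLAG-GKRP (10 nM), 5 mM glucose and 0.4 mM ATP in pH 7.6 Hepes; compounds preincubated 20 min with substrate. G6PDH/diaphorase coupling converts resazurin to resorufin, read kinetically (ex 525/em 590 nm) for 30 min.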

[4] = biological target: T1, Hexokinase-4 (Homo sapiens) + Glucokinase regulatory protein (Homo sapiens); test: qHTS assay for inhibitors of recombinant human GCK-GKRP interaction: ADP-Glo assay (AID 743206)
How it was run: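 Pin-transferred compounds meet a 15 nM GST-GCK/15 nM FLAG-GKRP/2 uM S6P mix (dispense concentrations). ATP is then added to 0.4 mM final with 5 mM glucose, and the reaction runs 60 min at room temperature. ADP is quantified luminescently.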

[5] = biological target: T1, Hexokinase-4 (Homo sapiens) + Glucokinase regulatory protein (Homo sapiens); test: qHTS assay for inhibitors of recombinant human GCK-GKRP interaction: HTRF assay (AID 743207)
How it was run: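 GST-GCK and FLAG-GKRP (5 nM each) were combined with 2 uM S6P in pH 7.1 Hepes/MgCl2/KCl/DTT buffer, then compound and anti-FLAG XL665/anti-GST K antibodies were added. After 60 min at room temperature, HTRF 665/615 nm emission was read.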

[6] = qHTS Assay for Identifying Gametocytocidal Compounds (AID 743244);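 further: actives lower the fluorescent signal which means gametocytes are killed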; details: P. falciparum 3D7 stage III-V gametocytes, alamarBlue, 72 h; max response: stronger effect = lower value
How it was run: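 Viability read-out was resazurin reduction (alamarBlue, 24 h) measured at Ex 525/Em 598 nm. Beforehand, late-stage (III-V) 3D7 P. falciparum gametocytes at 20,000 cells/well were incubated with compound 72 h at 37C under 5% CO2.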

[7] = qHTS profiling of the MIPE4 collection as inhibitors of Plasmodium falciparum (3D7) proliferation (AID 743344; call rule not given here); details: P. falciparum 3D7 in erythrocytes, SYBR Green DNA fluorescence, 72 h; at 28.5 µM (top of the series) unless noted
How it was run: (§1)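 Parasite DNA was quantified by SYBR Green I fluorescence (ex 485, em 535 nm) after overnight lysis in saponin/Triton buffer at room temperature. Cultures at 0.3% parasitemia and 2.5% hematocrit were first exposed to compound for 72 h at 37 C; signals were normalised to artemisinin (0.29 uM) and vehicle wells.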

[8] = qHTS profiling of the MIPE4 collection as inhibitors of Plasmodium falciparum (DD2) proliferation (AID 743345; call rule not given here); details: P. falciparum Dd2 in erythrocytes, SYBR Green DNA, 72 h; at 28.5 µM (top of the series) unless noted
How it was run: as §1

[9] = qHTS profiling of the MIPE4 collection as inhibitors of Plasmodium falciparum (DD2) proliferation (Rep 2) (AID 743346; call rule not given here); details: P. falciparum Dd2 in erythrocytes, SYBR Green DNA, 72 h; at 28.5 µM (top of the series) unless noted
How it was run: as §1

[10] = biological target: Arylsulfatase A (Homo sapiens) (UniProt P15289); test: qHTS screen for enhancers of Arylsulfatase A (ASA1): LOPAC Validation Assay (AID 720538)
How it was run: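 SV40-transformed skin fibroblasts from an MLD patient (ASA-I179S) were treated with compounds for 48h at 37 degree C, then lysed with 0.5mM pNCS final substrate for 14h at room temperature; NaOH stop, fluorescence read (Ex=525 nm; Em=598 nm).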

[11] = qHTS for compounds that reverse cellular toxicity of Amyloid beta (A-beta) peptide in yeast: LOPAC Validation Assay (AID 720559)
How it was run: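 Yeast cells expressing toxic A-beta were combined with pinned compounds in growth medium and incubated 48 hr at 30 C. Growth was read as absorbance at 600 nm and normalized to DMSO and to an equimolar FeCl3/clioquinol positive control.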

[12] = qHTS assay for small molecule agonists of the antioxidant response element (ARE) signaling pathway measured by Nrf2-dependant transcriptional activity (AID 720636; active means well fitted curve in the direction sought with a large enough effect in the repeat runs; an effect the other way counts as inactive or inconclusive;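 further: HepG2 cells with an ARE-driven luciferase reporter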)
How it was run: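 We exposed ARE-luc HepG2 cells, seeded in assay medium with 1% dialyzed FBS and allowed 6 hr to adhere, to test compounds overnight (16 hr, 37 C) before measuring luciferase with ONE-Glo.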

[13] = qHTS assay for small molecule agonists of the antioxidant response element (ARE) signaling pathway measured by Nrf2-dependant transcriptional activity - cell viability counter screen (AID 720653; active means well fitted curve in the direction sought with a large enough effect in the repeat runs; an effect the other way counts as inactive or inconclusive); details: ARE-bla HepG2 viability, CellTiter-Glo ATP luminescence, 16 h; max response: stronger effect = lower value
How it was run: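 ARE-bla HepG2 cells (2,000/well) rested 5 hrs at 37C/5% CO2, then exposed to compounds in DMSO for 16 hrs. Viability was read in the same wells as intracellular ATP by luminescence, 30 min at room temperature after reagent addition.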

[14] = qHTS assay for cell viability of the p53RE-bla HCT-116 cell line (AID 743292); further: nearly all actives have a fitted effect of over 55% in size
How it was run: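 In this qHTS counter-screen, metabolically competent p53RE-bla HCT-116 cells were counted via their ATP content. Compounds were applied for 16 h at 37 C and luciferase-coupled luminescence was measured.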

[15] = qHTS assay for small molecule antagonists of the retinoid-related orphan receptor gamma (ROR-gamma) signaling pathway - cell viability counter screen (AID 720652; active means well fitted curve in the direction sought with a large enough effect in the repeat runs; an effect the other way counts as inactive or inconclusive;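 further: CHO reporter cells with doxycycline-induced ROR-gamma expression; compound exposure lasted 16 hr before ATP read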)
How it was run: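 ATP-based viability readout in the ROR-gamma reporter CHO cells after 16 hr compound exposure under doxycycline induction.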

T1 sequence (P35557 whole entry, looked up): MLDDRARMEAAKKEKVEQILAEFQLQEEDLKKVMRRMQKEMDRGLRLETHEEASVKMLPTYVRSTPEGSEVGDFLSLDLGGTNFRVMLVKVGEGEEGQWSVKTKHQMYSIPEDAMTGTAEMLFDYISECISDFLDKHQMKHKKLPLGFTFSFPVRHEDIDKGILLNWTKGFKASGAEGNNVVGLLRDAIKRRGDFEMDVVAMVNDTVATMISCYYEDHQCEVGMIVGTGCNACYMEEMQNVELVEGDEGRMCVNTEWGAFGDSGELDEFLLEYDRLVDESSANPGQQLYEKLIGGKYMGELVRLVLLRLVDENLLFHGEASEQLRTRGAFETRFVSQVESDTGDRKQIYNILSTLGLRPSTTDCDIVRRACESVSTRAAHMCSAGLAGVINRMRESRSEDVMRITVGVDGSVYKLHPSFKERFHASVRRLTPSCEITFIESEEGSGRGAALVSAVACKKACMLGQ
T1 sequence (Q14397 whole entry, looked up): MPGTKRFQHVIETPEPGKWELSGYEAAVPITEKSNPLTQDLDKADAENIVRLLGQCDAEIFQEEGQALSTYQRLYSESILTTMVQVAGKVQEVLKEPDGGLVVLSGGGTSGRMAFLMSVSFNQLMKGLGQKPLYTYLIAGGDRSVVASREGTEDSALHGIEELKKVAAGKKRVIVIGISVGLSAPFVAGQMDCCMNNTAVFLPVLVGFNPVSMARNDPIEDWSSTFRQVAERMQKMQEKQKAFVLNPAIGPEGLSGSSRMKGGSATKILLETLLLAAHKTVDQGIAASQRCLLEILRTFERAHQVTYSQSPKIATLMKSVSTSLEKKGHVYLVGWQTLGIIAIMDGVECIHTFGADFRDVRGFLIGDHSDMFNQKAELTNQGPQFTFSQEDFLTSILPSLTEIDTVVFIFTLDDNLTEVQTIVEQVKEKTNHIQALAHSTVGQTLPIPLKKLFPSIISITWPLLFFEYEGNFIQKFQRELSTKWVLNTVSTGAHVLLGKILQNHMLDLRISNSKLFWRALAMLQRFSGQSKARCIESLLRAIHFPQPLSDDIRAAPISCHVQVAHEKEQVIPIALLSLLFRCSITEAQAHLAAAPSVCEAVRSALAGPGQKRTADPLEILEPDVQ
Arylsulfatase A (Homo sapiens), sequence (P15289 whole entry, looked up): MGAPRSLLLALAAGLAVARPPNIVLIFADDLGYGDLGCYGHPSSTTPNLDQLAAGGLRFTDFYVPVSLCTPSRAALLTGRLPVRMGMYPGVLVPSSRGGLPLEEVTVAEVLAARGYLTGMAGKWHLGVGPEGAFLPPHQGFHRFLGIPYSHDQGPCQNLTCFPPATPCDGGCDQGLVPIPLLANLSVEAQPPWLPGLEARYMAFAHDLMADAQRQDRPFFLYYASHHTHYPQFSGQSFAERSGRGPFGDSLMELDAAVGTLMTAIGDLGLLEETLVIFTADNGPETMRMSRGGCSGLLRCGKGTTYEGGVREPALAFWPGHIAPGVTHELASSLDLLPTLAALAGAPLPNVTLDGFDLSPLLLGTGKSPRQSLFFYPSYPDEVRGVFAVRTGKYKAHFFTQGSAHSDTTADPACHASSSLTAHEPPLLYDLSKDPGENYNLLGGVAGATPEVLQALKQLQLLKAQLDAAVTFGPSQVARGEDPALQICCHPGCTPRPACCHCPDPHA

COc1ccccc1OCC(O)CN1CCN(CC(=O)Nc2c(C)cccc2C)CC1 (centres undefined)
outcome [1]: inactive
Potency [2]: inactive
Potency [3]: inactive
Potency [4]: inactive
Potency [5]: inactive
max response [6]: 19.4% (inactive) and 42.5% (inactive)
parasite growth, % of DMSO control [7]: 126%
parasite growth remaining, % of DMSO control (lower = more inhibition) [8]: 97.5%
parasite growth, % of control (lower = inhibition) [9]: 193%

CCCCc1oc2ccccc2c1C(=O)c1cc(I)c(OCCN(CC)CC)c(I)c1
outcome [1]: inactive
Potency [2]: inactive
Potency [3]: inactive
Potency [4]: inactive
Potency [5]: inactive
parasite growth remaining, % of DMSO control (lower = more inhibition) [8]: 6.54%
parasite growth, % of control (lower = inhibition) [9]: 19.3%

O=C(C1CCCCC1)N1CC(=O)N2CCc3ccccc3C2C1 (centres undefined)
max response [6]: 3.64% (inactive) and 8.77% (inactive)
parasite growth remaining, % of DMSO control (lower = more inhibition) [8]: 89.3%

CN1CCC(=C2c3ccccc3C=Cc3ccccc32)CC1
Potency [10]: inactive
outcome [1]: inactive
Potency [2]: inactive
Potency [3]: inactive
Potency [4]: inactive
Potency [5]: inactive
parasite growth, % of DMSO control [7]: 15%
parasite growth remaining, % of DMSO control (lower = more inhibition) [8]: 36%
parasite growth, % of control (lower = inhibition) [9]: 35.3%

CN1C2CCC1CC(OC(=O)C(CO)c1ccccc1)C2 (centres undefined)
outcome [11]: inactive
outcome [1]: inactive
Potency [2]: inactive
Potency [3]: inactive
Potency [4]: inactive
Potency [5]: inactive

O=C(Nc1ccc([N+](=O)[O-])cc1Cl)c1cc(Cl)ccc1O
Potency [10]: inactive
outcome [12]: inactive
Potency [3]: inactive
Potency [4]: inactive
Potency [5]: inactive
parasite growth remaining, % of DMSO control (lower = more inhibition) [8]: 6.45%
parasite growth, % of control (lower = inhibition) [9]: 6.93%

CC(=O)OCC(CCn1cnc2cnc(N)nc21)COC(C)=O
max response [6]: 13.8% (inactive)
parasite growth, % of DMSO control [7]: 99.1%
parasite growth remaining, % of DMSO control (lower = more inhibition) [8]: 136%
parasite growth, % of control (lower = inhibition) [9]: 91.8%

CC(C)NCC(O)COc1ccc(CCOCC2CC2)cc1 (centres undefined)
outcome [11]: inactive
outcome [1]: inactive
Potency [2]: inactive
Potency [3]: inactive
Potency [4]: inactive
max response [6]: -0.0756% (inactive) and 27.3% (inactive)
parasite growth, % of DMSO control [7]: 77%
parasite growth remaining, % of DMSO control (lower = more inhibition) [8]: 89.8%
parasite growth, % of control (lower = inhibition) [9]: 46.9%

CNCCCC12CCC(c3ccccc31)c1ccccc12
Potency [10]: inactive
outcome [1]: inactive
Potency [2]: inactive
Potency [3]: inactive
Potency [4]: inactive
Potency [5]: inactive
parasite growth remaining, % of DMSO control (lower = more inhibition) [8]: 21.8%
parasite growth, % of control (lower = inhibition) [9]: 21.9%

C[C@](N)(Cc1ccc(O)c(O)c1)C(=O)O
outcome [11]: inactive
outcome [1]: inactive
Potency [2]: inactive
outcome [12]: inactive
max response [13]: -0.408% (inactive)
Potency [3]: inactive
Potency [4]: inactive
Potency [5]: inactive
max response [6]: 9.51% (inactive)
Potency [14]: inactive
parasite growth, % of DMSO control [7]: 73.9%
parasite growth remaining, % of DMSO control (lower = more inhibition) [8]: 80%
parasite growth, % of control (lower = inhibition) [9]: 77.2%

Cn1c(=O)c2[nH]cnc2n(C)c1=O
outcome [11]: inactive
outcome [1]: inactive
Potency [2]: inactive
outcome [12]: inactive
Potency [15]: inactive
max response [13]: 0.323% (inactive)
Potency [3]: inactive
Potency [4]: inactive
Potency [5]: inactive
max response [6]: 2.17% (inactive) and 13.8% (inactive)
Potency [14]: inactive
parasite growth remaining, % of DMSO control (lower = more inhibition) [8]: 102%

CC(COc1ccccc1)N(CCCl)Cc1ccccc1 (centres undefined)
outcome [12]: inactive
Potency [3]: inactive
Potency [4]: inactive
Potency [5]: inactive
Potency [14]: inactive
parasite growth, % of DMSO control [7]: 90.3%
parasite growth remaining, % of DMSO control (lower = more inhibition) [8]: 26.2%
parasite growth, % of control (lower = inhibition) [9]: 27%

COc1ccccc1OCCNCC(O)COc1cccc2[nH]c3ccccc3c12 (centres undefined)
outcome [11]: inactive
outcome [1]: inactive
Potency [2]: inactive
Potency [3]: inactive
Potency [4]: inactive
Potency [5]: inactive
max response [6]: 6.87% (inactive) and 32.1% (inactive)
parasite growth, % of DMSO control [7]: 16.5%
parasite growth remaining, % of DMSO control (lower = more inhibition) [8]: 17.9%
parasite growth, % of control (lower = inhibition) [9]: 20.7%

CCC1(C)CC(=O)NC1=O (centres undefined)
outcome [1]: inactive
Potency [2]: inactive
Potency [3]: inactive
Potency [4]: inactive
Potency [5]: inactive
max response [6]: 19% (inactive) and 33% (inactive)

CC(C)(C)C(=O)Oc1ccc(S(=O)(=O)Nc2ccccc2C(=O)NCC(=O)O)cc1
max response [6]: 3.13% (inactive)
parasite growth remaining, % of DMSO control (lower = more inhibition) [8]: 92.3%
parasite growth, % of control (lower = inhibition) [9]: 91.4%

CN1CCN2c3ccccc3Cc3ccccc3C2C1 (centres undefined)
outcome [1]: inactive
Potency [2]: inactive
Potency [3]: inactive
Potency [4]: inactive
Potency [5]: inactive
max response [6]: 25.6% (inactive)
parasite growth remaining, % of DMSO control (lower = more inhibition) [8]: 60.5%
parasite growth, % of control (lower = inhibition) [9]: 44.9%

CN(C)CCCN1c2ccccc2CCc2ccc(Cl)cc21
Potency [10]: inactive
outcome [1]: inactive
Potency [2]: inactive
Potency [3]: inactive
Potency [4]: inactive
Potency [5]: inactive
parasite growth remaining, % of DMSO control (lower = more inhibition) [8]: 12%
parasite growth, % of control (lower = inhibition) [9]: 24.6%
